Out of some 52,000 compounds screened, about 4,300 (8.3%) were called active. For the sample, actives were picked, then their nearest neighbours and some compounds at random. Values without a mark were called inactive. Cut-off read from the data, not from the text of the source: active = survival mostly below about 52% (no sharp cut-off); inactive = mostly above about 56%.
What follows are compounds tested on DeltatarO mutant (assay: growth inhibition of S. aureus wild type versus tarO mutant, primary screen, teichoic acid synthesis inhibitors, RN4220, OD600 (AID 463173)). Conditions: OD600, 18 h, active compounds read low, screened at 18.75 µg/mL (by protocol).

Row | Compound | survival
1 | Cc1ccc(NC(=O)C2CCCN2S(=O)(=O)c2ccc3c(c2)n(C)c(=O)c(=O)n3C)cc1 (stereo not drawn) | 87%
2 | Cc1nc(NC2CCN(Cc3nnnn3Cc3ccc4c(c3)OCO4)CC2)[nH]c(=O)c1C | 94%
3 | COc1cccc(C(C(=O)NCC2CCCO2)N(CC2CCCO2)C(=O)CC2C(=O)c3ccccc3S2(=O)=O)c1 (stereo not drawn) | 90%
4 | Cn1cc(S(=O)(=O)N2CCCCCC2)cc1C(=O)Nc1ccc(Cl)c(C(F)(F)F)c1 | 67%
5 | CCCNC(=O)c1ccc2c(c1)nc(C)n2-c1cccc(C)c1 | 83%
6 | COc1ccc(CNCCC(c2ccc3c(c2)OCO3)c2ccccc2OC)cc1 (stereo not drawn) | 1% (active)
7 | CCc1ccc(-n2nc3ccc(NC(=O)c4cc(Cl)c(OC)c(Cl)c4)cc3n2)cc1 | 83%
8 | Cc1ccc(OCc2nc(C#N)c(NCCc3ccccc3)o2)cc1 | 35% (active)
9 | Cc1ccc(-c2noc(CNC(=O)c3ccc(C)c(Cl)c3)n2)cc1 | 49%
10 | CCCCNC(=O)c1cc(-c2ccc(Cl)c(Cl)c2)on1 | 45% (active)
11 | COc1ccc(Br)cc1CNC(=O)CN1CCSc2ccccc21 | 88%
12 | CCOC(=O)c1cc2c(=O)n3ccccc3nc2n(CC(C)C)c1=NC(=O)c1cc2ccccc2o1 | 59%
13 | CCS(=O)(=O)N1CC(=O)N(c2ccc(Cl)cc2)C(C)(C(=O)NC2CCCCC2)C1 (stereo not drawn) | 96%
14 | Cc1ccc(-c2nnc(Nc3ccccc3O)c3ccccc23)cc1 | 49% (active)
15 | O=C(CN(c1ccc2c(c1)OCCO2)S(=O)(=O)c1ccccc1)NCc1ccco1 | 85%
16 | O=C(Nc1ccc(NC(=O)C2CC2)nc1)c1cccc(F)c1 | 77%
17 | O=C(NCCC1=CCCCC1)c1ccc2c(c1)sc1nc(-c3ccc(F)cc3)cn12 | 63%
18 | O=C1N(CN2CCCCC2)c2ccccc2C12OCCCCO2 | 94%
19 | CS(=O)(=O)c1ccc(-c2nnc(NC(=O)c3ccc4c(c3)OCCO4)o2)cc1 | 60%
20 | CC(=O)N1c2c(cc(Br)cc2S(=O)(=O)Nc2ccccc2C)CC1C (stereo not drawn) | 68%
21 | Cc1ccc(C(=O)CSc2nnc3ccc4ccccc4n23)cc1 | 60%
22 | Cc1cccc(Cn2nnc3c(=O)[nH]c(C4CCN(C(=O)c5ccc(F)cc5)CC4)nc32)c1 | 28% (active)
23 | CC(C)Nc1nc(NC(N)=O)nc(NC(C)C)n1 | 104%
24 | CC(C)CN(c1ccccc1)S(=O)(=O)c1nnc(NC(=O)C2CCCCC2)s1 | 51%

Row | Compound | survival
25 | COc1ccc(C(=O)N2CCC(c3ccncc3)CC2)cc1OC | -5% (active)
26 | CC(=O)Nc1ccc(NC(=O)CSc2nc3ccccc3nc2N2CCOCC2)cc1 | 83%
27 | CN(C)c1ccc(C(CNS(=O)(=O)c2ccc(F)cc2)N2CCCC2)cc1 (stereo not drawn) | 106%
28 | Cc1ccc(CSc2oc(-c3cccs3)nc2S(=O)(=O)c2ccc(C)cc2)cc1 | 135%
29 | CC(=O)c1ccc(NC(=O)c2ncn(-c3ccccc3)n2)cc1 | 34% (active)
30 | CC1=C(C(=O)Nc2ccc(C)cc2C)C(c2ccccc2C)n2ncnc2N1 (stereo not drawn) | 100%
31 | COc1ccccc1C(=O)Nc1ccc(OCc2cc(=O)n3cc(C)sc3n2)cc1 | 130%
32 | COc1ccc(NC(=O)C(Cc2ccccc2)n2cccc2)cc1OC (stereo not drawn) | 79%
33 | COc1cc(CN2CCc3nc(N4CCN(c5ccccc5F)CC4)ncc3C2)ccc1OC(C)C | 118%
34 | COc1ccccc1OCCn1c(NC(=O)c2ccccc2Cl)nc2ccccc21 | -3% (active)
35 | CC1=C(C(=O)Nc2cccc(C(F)(F)F)c2)C2(CCCCCC2)OC1=O | 32% (active)
36 | CC(=O)Nc1ccc2nc(NC(=O)c3cc4ccccc4o3)sc2c1 | 102%
37 | Cc1ccc2onc(CC(=O)Nc3cc(F)ccc3F)c2c1 | 48%
38 | Cc1cccc(CSc2ccc3nnc(CCNS(=O)(=O)c4ccccc4)n3n2)c1 | 68%
39 | CCC1Oc2ccc(C)cc2N(CC(=O)NCCc2ccccc2)C1=O (stereo not drawn) | 80%
40 | Cc1ccc(-c2nc(CCNC(=O)C(=O)Nc3ccc(C)c(C)c3)cs2)cc1 | 20% (active)
41 | O=C(NC1C2CCCC1CN(C1CC1)C2)c1ccc(Cl)cc1 (stereo not drawn) | 84%
42 | COc1ccc(CNc2nc(-c3ccco3)nn2S(=O)(=O)c2ccc(Cl)cc2)cc1OC | 61%
43 | C=C(C)CSc1nc(-c2ccccc2)cc(-c2ccc(OC)cc2)c1C#N | 57%
44 | Cc1cc(C)cc(NC(=O)CCCn2c3ccccc3c(=O)c3ccccc32)c1 | 42% (active)
45 | CCOc1ccc(CN(C(=O)c2cc(=O)c3cc(Cl)ccc3o2)C2CCS(=O)(=O)C2)cc1 (stereo not drawn) | 104%
46 | CCOc1ccc(CCNC(=O)c2cn(C)c3ccc(S(=O)(=O)N4CCCCCC4)cc3c2=O)cc1OCC | 61%
47 | CCc1ccc(C2C(C(=O)Nc3ccccc3OC)=C(C)Nc3c(C(=O)Nc4ccc(C)cc4)cnn32)cc1 (stereo not drawn) | 68%
48 | Cc1cc(/C=C(\C#N)C(=O)Nc2ccccc2)c(C)n1-c1ccc(F)cc1 | 59%

Row | Compound | survival
49 | COc1ccc(CNC(=O)c2cc3cc(C)ccc3n2C)cc1 | 74%
50 | COc1ccc(CCN2C(=O)c3[nH]nc(-c4ccccc4O)c3C2c2ccc(OC)c(OC)c2)cc1 (stereo not drawn) | 45% (active)
51 | CCOc1ccc(NS(=O)(=O)c2ccc3c4c(cccc24)C(=O)N3)cc1 | 83%
52 | O=C(NCc1ccccc1)c1nc(S(=O)(=O)Cc2ccc(F)cc2)ncc1Cl | -6% (active)
53 | CCCn1c2ccccc2c2cnn(CC(=O)N(CCCOC(C)C)Cc3ccco3)c(=O)c21 | 87%
54 | CC1CCCCN1C(=O)Cn1nnc2c(cnn2-c2ccccc2)c1=O (stereo not drawn) | 79%
55 | CCC1CN(C(=O)N2CCC(C(=O)NCc3ccc(C)o3)CC2)c2ccccc2O1 (stereo not drawn) | 87%
56 | CCCOc1ccc(CNC(=O)C(CC)n2nc(C)c3sc4ccccc4c3c2=O)cc1 (stereo not drawn) | 69%
57 | COc1ccc(-c2noc(CN(C(=O)C(C)Oc3ccc(C)cc3)C(C)C)n2)cc1 (stereo not drawn) | 63%
58 | CC(=O)c1c(C)oc2ccc(NS(=O)(=O)c3ccc(C(C)C)cc3)cc12 | 78%
59 | Cc1cccc2c(=O)c(N)c[nH]c12 | 105%
60 | COc1ccccc1OCC(=O)NC1CC(=O)N(c2ccc3c(c2)OCCO3)C1 (stereo not drawn) | 67%
61 | CCOc1ccc(CNC(=O)CCc2c(C)nn(-c3ccc(N4CCOCC4)nn3)c2C)cc1 | 72%
62 | CCOC(=O)c1nnn(C(CC)C(=O)Nc2c(C)cccc2C)c1C(=O)OCC (stereo not drawn) | 100%
63 | CCOc1ccc(CN2C(=O)C(=O)c3cccc(C)c32)cc1OC | 118%
64 | CC(=O)Nc1ccc(S(=O)(=O)NCc2ccc3c(c2)CCN3C(C)=O)cc1 | 89%
65 | CN(C)CCNC(=O)Cn1c(=O)c2cccn2c2ccc(F)cc21 | 103%
66 | Cc1ccc(NC(=O)NCCOCCn2c(=O)oc3ccccc32)c(C)c1 | 70%
67 | COc1ccc(CC(=O)N2CC(=O)Nc3ccc(F)cc3C2c2ccccc2)cc1 (stereo not drawn) | 79%
68 | CCC(Sc1nnc2c3ccccc3n(CC)c2n1)C(=O)Nc1ccc(NC(C)=O)cc1 (stereo not drawn) | 104%
69 | COc1ccccc1/C=C/C(=O)Nc1nc2n(n1)C(c1ccc(F)cc1)C=C(c1ccccc1)N2 (stereo not drawn) | 65%
70 | CC1CCC(NC(=O)c2ccc3c(c2)N(Cc2ccccc2)C(=O)c2ccccc2S3=O)CC1 (stereo not drawn) | 104%
71 | Cc1ccc(NC(=O)c2ccc(N(Cc3ccccc3)S(C)(=O)=O)cc2)cc1 | 64%
72 | O=C(CSc1nnc(-c2cccc(F)c2)o1)N1c2ccccc2Sc2ccccc21 | 114%

Row | Compound | survival
73 | Cc1ccc(C(=O)Nc2nc(-c3ccccc3)ns2)cc1 | 59%
74 | Cc1ccc(-c2cn3c(n2)sc2cc(C(=O)NCc4cccs4)ccc23)cc1 | 78%
75 | CCn1cc2c(n1)-c1c(oc(C(=O)Nc3cccc(C)c3C)c1C)CC2 | 95%
76 | CCN1Cc2cccc(C(=O)Nc3ccc(F)cc3)c2C1=O | 129%
77 | CC(C)NC(=O)Cn1nnc(-c2ccc(Cl)cc2)n1 | 82%
78 | COc1ccc(NC(=O)N2CCOc3ccc(Cl)cc32)cc1 | 44% (active)
79 | Cc1ccc2c(c1)N(CC(=O)OCC(=O)NCc1ccccc1)C(=O)CO2 | 81%
80 | O=C(CN1C(=O)CCc2cc(S(=O)(=O)N3CCCCC3)ccc21)NCc1ccc(Cl)cc1 | 78%
81 | O=C(CSc1nc2ccccc2nc1Cc1ccc(Cl)cc1)NCCc1ccccc1 | 69%
82 | Cc1ccc(NC(=O)c2oc3ccccc3c2NC(=O)C2CCCCC2)cc1 | 2% (active)
83 | CCOc1ccc(NC(=O)c2oc3ccccc3c2NC(=O)Cc2cccs2)cc1 | 82%
84 | CN(C)c1ccc(CNC(=O)CCCN2C(=O)CCn3nc(-c4cn(C)c5ccccc45)cc32)cc1 | 17% (active)
85 | CCc1cccc(NC(=O)C2CCN(S(=O)(=O)c3cccc(-c4noc(C)n4)c3)CC2)c1 | 73%
86 | Cc1ccc(C)c(N2CCN(CCCNC(=O)Cn3ncc4c([nH]c5ccccc54)c3=O)CC2)c1 | 94%
87 | CCSc1ncc(Cl)c(C(=O)Nc2c(C(=O)c3ccccc3)oc3ccccc23)n1 | 79%
88 | CN1C(=O)c2ccccc2Sc2ccc(NC(=O)COc3ccc(F)cc3)cc21 | 87%
89 | Cc1ccc(CNC(=O)c2nc(-c3ccc(Cl)cc3)n3c2CCCCC3)cc1 | 89%
90 | Cc1ccc(CNC(=O)C2CCN(C(=O)N3CC(C)Oc4ccc(Cl)cc43)CC2)cc1 (stereo not drawn) | 57%
91 | CCOc1cc(C(=O)N(Cc2nc(-c3ccc(C)cc3)no2)C(C)C)cc(OCC)c1OCC | 50% (active)
92 | CCOc1ccc(CNCCSc2nnnn2C)cc1OC | 65%
93 | O=C(c1cc(-c2cccc(Cl)c2)on1)N1CCN(c2ccccc2)CC1 | 23% (active)
